Results as given in the supplement of paper PMC12340641.

Tested on: HEK293FT dCK*-IKZF1
Test: relative growth recovery (pomalidomide 10 uM = 100%, DMSO = 0%); higher = more growth rescue (IKZF1 fusion degradation)
Conditions: compound concentration: 5 uM; AraC concentration: 0.3 uM; overnight pretreatment + 4 days AraC
In short: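 HEK293FT cells stably expressing a dCK*-IKZF1 fusion (300/well, 384-well) received 5 μM compound 2 h after seeding. After overnight at 37 °C they received a nucleoside suicide substrate at 0.3 μM plus medium for 4 days. On day 5, Hoechst 33342-stained nuclei were counted by whole-well imaging. Growth recovery was normalised per plate to a reference degrader (100%) and vehicle (0%); values are means of duplicates run on different days.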

Q: Which relative growth recovery does the source give for CC(Cc1ccccc1)NCCC(c1ccccc1)c1ccccc1 (centres undefined) [prenylamine] here?
A: -0.73%

Q: With CO[C@H]1[C@H](O)[C@H](O[C@H]2CC[C@@]3(C=O)[C@H](CC[C@@H]4[C@@H]3CC[C@]3(C)[C@@H](C5=CC(=O)OC5)CC[C@]43O)C2)O[C@@H](C)[C@@H]1O [Peruvoside] as the compound, how does the relative growth recovery read?
A: -12.7%

Q: Which relative growth recovery does the source give for C[C@@H]1C[C@@H]([C@H](O)CC2CC(=O)NC(=O)C2)C(=O)[C@@H](C)C1 here?
A: -12%

Q: With CC[C@H]1CN2CCc3cc(OC)c(OC)cc3C2C[C@@H]1CC1NCCc2cc(OC)c(OC)cc21 (some centres undefined) as the compound, how does the relative growth recovery read?
A: -12.4%

Q: How did the relative growth recovery turn out when CC(C)[C@]12O[C@H]1[C@@H]1O[C@]13[C@]1(O[C@H]1C[C@H]1C4=C(CC[C@@]13C)C(=O)OC4)[C@@H]2O [Triptolide] was run?
A: -12.8%

Q: Which relative growth recovery does the source give for c1ccc2c(c1)Nc1ccccc1S2 here?
A: 0.68%

Q: With CCOc1ccccc1-n1c(C(C)N2CCN(C(=O)COc3ccc(Cl)cc3)CC2)nc2ccccc2c1=O (centres undefined) [Erastin] as the compound, how does the relative growth recovery read?
A: -1.44%

Q: How did the relative growth recovery turn out when CCC(C)[C@H]1O[C@]2(C=C[C@@H]1C)C[C@@H]1C[C@@H](C/C=C(\C)[C@@H](OC3C[C@H](OC)C(O[C@H]4C[C@H](OC)[C@@H](O)[C@H](C)O4)[C@H](C)O3)[C@@H](C)/C=C/C=C3\CO[C@@H]4[C@H](O)C(C)=C[C@@H](C(=O)O1)[C@]34O)O2 (some centres undefined) [ABAMECTIN (avermectin B1a shown)] was run?
A: -3.08%

Q: For CCCCC1(C2CCCC2)Cc2cc(OCCCC(=O)O)c(Cl)c(Cl)c2C1=O (centres undefined), which relative growth recovery is on record?
A: 0.8%
